The target in assay [1] is Aryl hydrocarbon receptor (Homo sapiens) (UniProt P35869). As to the kind of experiment: qHTS assay to identify small molecule that activate the aryl hydrocarbon receptor (AhR) signaling pathway (AID 743085). Further: nearly all actives have a fitted effect of over 15% in size. Further: potency means the concentration at half of the fitted maximal effect.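 On activation: HG2L7.5c1 human HepG2 liver cells with stably integrated DRE-driven firefly reporter; series mostly up to about 70 µM.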 The method, boiled down: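 Cell line HG2L7.5c1 (human hepatoma, 20× DRE-luc). Plated, 5 h 37C, compound/DMSO added, 24 h 37C. CellTiter-Fluor 30 min 37C → fluorescence; then ONE-Glo 30 min RT → luminescence.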
Background: In qHTS, concentration-response curves come from the screen itself.

A short description of assay [2]: qHTS assay to identify small molecule that activate the aryl hydrocarbon receptor (AhR) signaling pathway - cell viability counter screen (AID 743086).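 Further: HepG2 liver cells carrying the AhR DRE luciferase reporter; series mostly up to about 70 µM; nearly all actives have a fitted effect of over 45% in size.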 The gist of the method: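 HepG2-AhR-luc (HG2L7.5c1) cells, 4000/well, were preincubated 5 h at 37C, exposed to compound in qHTS format for 24 hr at 37C, then given CellTiter-Fluor for 30 min; viability was read as fluorescence in the reporter wells.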

In assay [3] the target is Peroxisome proliferator-activated receptor gamma (Homo sapiens) (UniProt P37231). As to the kind of experiment: qHTS assay to identify small molecule agonists of the peroxisome proliferator-activated receptor gamma (PPARg) signaling pathway (AID 743094; active means well fitted activation curve with a large enough effect in the signal ratio in the repeat runs, not every such curve was filed as active; the % refers to the signal ratio). The gist of the method:
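Fluorescence-based beta-lactamase readout in HEK293H PPARg UAS-bla cells after 17 h compound exposure (37C) and 1 h B/G FRET substrate incubation at room temperature.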

For assay [4] the target is unchanged. As to the kind of experiment: qHTS assay to identify small molecule antagonists of the peroxisome proliferator-activated receptor gamma (PPARg) signaling pathway (AID 743191; calls by dose curve; further: series mostly up to about 63 µM; nearly all actives have a fitted effect of over 30% in size). The gist of the method: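 GeneBLAzer PPARg UAS-bla HEK293H cells carrying a UAS-driven beta-lactamase reporter were plated at 3000 cells/well, preincubated 5 h at 37C, then given compound for 17 h at 37C; LiveBLAzer B/G FRET substrate was read after 1 h at room temperature.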

Assay [5] can be described thus: qHTS assay to identify small molecule antagonists of the peroxisome proliferator-activated receptor gamma (PPARg) signaling pathway - cell viability counter screen (AID 743194). Further: nearly all actives have a fitted effect of over 55% in size. The gist of the method:
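PPARg-UAS-bla HEK293H cells were plated, rested 5 h at 37 C, then treated with compounds plus rosiglitazone (50 nM final) for 17 h at 37 C; viability was then read by CellTiter-Glo luminescence after 30 min at room temperature.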

The nature of assay [6]: qHTS assay for small molecule agonists of the antioxidant response element (ARE) signaling pathway (AID 743202; active means well fitted activation curve with a large enough effect in the signal ratio in the repeat runs, not every such curve was filed as active; the % refers to the signal ratio). The method, boiled down: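 Following a 16 h, 37 C exposure of reporter HepG2 cells (ARE-driven beta-lactamase, 2,000 cells/well) to compounds, FRET substrate was applied for 2 h at room temperature and fluorescence intensity recorded.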
A short description of assay [7]: qHTS assay for small molecule agonists of the antioxidant response element (ARE) signaling pathway - cell viability counter screen (AID 743203; calls by dose curve; further: nearly all actives have a fitted effect of over 55% in size). The method, boiled down:
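Parallel cytotoxicity read-out for the ARE-bla screen: HepG2 reporter cells, 16 hrs with compounds, then CellTiter-Glo luminescence.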

The nature of assay [8]: qHTS assay for small molecule activators of the heat shock response signaling pathway - cell viability counter screen (AID 743209). Further: nearly all actives have a fitted effect of over 50% in size. The method, boiled down: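 To flag cytotoxic compounds, HSE-bla HeLa cells plated at 1500 cells/well were dosed for 5 h at 37 C, followed by the reporter FRET read and then CellTiter-Glo, with luminescence recorded 30 min after reagent addition.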

Assay [9] is described as follows: qHTS assay for small molecule activators of the heat shock response signaling pathway (AID 743210; active means well fitted activation curve with a large enough effect in the signal ratio in the repeat runs, with a control signal flat, not every such curve was filed as active; the % refers to the signal ratio; further: series mostly up to about 63 µM). The method, boiled down: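 Heat shock element–beta-lactamase HeLa reporter cells; qHTS with compounds for 5 h at 37 C; detection by FRET substrate fluorescence after 2.5 h at RT.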
Assay [10] can be described thus: qHTS assay to identify small molecule agonists of the peroxisome proliferator-activated receptor delta (PPARd) signaling pathway - cell viability counter screen (AID 743211). Further: nearly all actives have a fitted effect of over 55% in size. The gist of the method:
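HEK293H PPARd-bla, 3000 cells/well; 5 h preincubation 37C/5% CO2; cpd in DMSO, 17 h 37C; B/G FRET substrate 2 h RT; CellTiter-Glo 30 min RT, luminescence.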

Assay [11] in a line: qHTS assay to identify small molecule antagonists of the peroxisome proliferator-activated receptor delta (PPARd) signaling pathway - cell viability counter screen (AID 743213). Further: nearly all actives have a fitted effect of over 50% in size. The method, boiled down: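 HEK293H cells with the PPARd UAS-bla reporter, co-treated 17 h at 37 C with compounds and L165041 (300 nM final), were lysed with CellTiter-Glo. Luminescence indicated viable cell content.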

Assay [12] in a line: qHTS assay to identify small molecule antagonists of the farnesoid-X-receptor (FXR) signaling pathway - cell viability counter screen (AID 743221; active means well fitted cell-killing curve with a large enough effect in the repeat runs, not every such curve was filed as active; further: nearly all actives have a fitted effect of over 50% in size). The gist of the method:
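Luminescence from CellTiter-Glo measures cytotoxicity in GeneBLAzer FXR-UAS-bla HEK 293T cells. Cells were exposed to compounds with 50 uM chenodeoxycholic acid (final) for 16 h at 37 C, in wells also used for the reporter readout.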

Assay [13] has as its target Vitamin D3 receptor (Homo sapiens) (UniProt P11473). Kind of assay: qHTS assay to identify small molecule agonists of the vitamin D receptor (VDR) signaling pathway (AID 743222; calls by dose curve). The method, boiled down: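 Using LiveBLAzer B/G FRET detection, agonism was scored in VDR-bla cells exposed overnight (16 h, 37C) to DMSO-dissolved compounds; substrate incubation was 2 h at room temperature.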

The target is the same in assay [14]. Kind of assay: qHTS assay to identify small molecule antagonists of the vitamin D receptor (VDR) signaling pathway (AID 743223; active means well fitted inhibition curve with a large enough effect in the signal ratio in the repeat runs, not every such curve was filed as active; the % refers to the signal ratio). The gist of the method: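 Antagonist mode uses 1alpha,25-dihydroxyvitamin D3 at 3 nM final as stimulus. VDR-bla cells receive compounds in DMSO, incubate 16 h at 37C, then a beta-lactamase FRET substrate for 2 h at room temperature before fluorescence measurement.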

Assay [15] is described as follows: qHTS assay to identify small molecule agonists of the vitamin D receptor (VDR) signaling pathway - cell viability counter screen (AID 743224). Further: series mostly up to about 63 µM; nearly all actives have a fitted effect of over 50% in size. The gist of the method:
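Counter screen for cytotoxicity: VDR-bla cells at 2,000 cells/well, 16 h compound exposure, then CellTiter-Glo luminescence after the beta-lactamase measurement.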

Assay [16] is described as follows: qHTS assay to identify small molecule antagonists of the vitamin D receptor (VDR) signaling pathway - cell viability counter screen (AID 743225). Further: nearly all actives have a fitted effect of over 50% in size. The method, boiled down:
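Read-out: CellTiter-Glo luminescence measured 30 min after reagent addition at room temperature. Cells were VDR-bla HEK 293T exposed 16 h at 37C, 5% CO2, to compound with 3 nM final calcitriol agonist.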

Assay [17] deals with Peroxisome proliferator-activated receptor delta (Homo sapiens) (UniProt Q03181). As to the kind of experiment: qHTS assay to identify small molecule agonists of the peroxisome proliferator-activated receptor delta (PPARd) signaling pathway (AID 743212; calls by dose curve). The gist of the method: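 Beta-lactamase reporter read by fluorescence (LiveBLAzer B/G FRET, 2 h, room temperature). Test agents, in DMSO, incubated at 37 C with PPARd-bla HEK293H cells.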

The target in assay [18] is Bile acid receptor (Homo sapiens) (UniProt Q96RI1). As to the kind of experiment: qHTS assay to identify small molecule antagonists of the farnesoid-X-receptor (FXR) signaling pathway (AID 743217; active means well fitted inhibition curve with a large enough effect in the signal ratio in the repeat runs, not every such curve was filed as active; the % refers to the signal ratio). The gist of the method: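 Quantitative HTS, beta-lactamase reporter format: FXR-UAS-bla HEK 293T cells co-treated 16 h at 37 °C with compounds and 50 uM final chenodeoxycholic acid, then read by B/G FRET fluorescence.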

Assay [19] in a line: qHTS assay to identify small molecule agonists of the farnesoid-X-receptor (FXR) signaling pathway - cell viability counter screen (AID 743218). Further: nearly all actives have a fitted effect of over 45% in size. The gist of the method:
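Same-well cytotoxicity check on FXR-UAS-bla HEK 293T cells: 5 h attachment, 16 h compound at 37 C, CellTiter-Glo luminescence read at room temperature after 30 min.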

For assay [20], the target named is Bile acid receptor (Homo sapiens) (UniProt Q96RI1). As to the kind of experiment: qHTS assay to identify small molecule agonists of the farnesoid-X-receptor (FXR) signaling pathway (AID 743220; active means well fitted activation curve with a large enough effect in the signal ratio in the repeat runs, not every such curve was filed as active; the % refers to the signal ratio). The method, boiled down: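 FXR-UAS-bla HEK 293T cells carrying a UAS-driven beta-lactamase reporter were plated for 5 h at 37C/5% CO2, then exposed to DMSO-dissolved Tox21 10K compounds for 16 h at 37C. A LiveBLAzer B/G FRET substrate was loaded for 2 h at room temperature before fluorescence reading.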

Structures are written as SMILES. Inconclusive results are not listed. The source made the active and inactive calls. Unless noted, the call rests on the fitted dose curve; in most records, active means well fitted curve in the direction sought with a large enough effect in the repeat runs; inconclusive means weak or mixed curves; inactive means no such curve, though single readings can be large; an effect the other way counts as inactive or inconclusive.

Peroxisome proliferator-activated receptor gamma (Homo sapiens), sequence (P37231 whole entry, looked up): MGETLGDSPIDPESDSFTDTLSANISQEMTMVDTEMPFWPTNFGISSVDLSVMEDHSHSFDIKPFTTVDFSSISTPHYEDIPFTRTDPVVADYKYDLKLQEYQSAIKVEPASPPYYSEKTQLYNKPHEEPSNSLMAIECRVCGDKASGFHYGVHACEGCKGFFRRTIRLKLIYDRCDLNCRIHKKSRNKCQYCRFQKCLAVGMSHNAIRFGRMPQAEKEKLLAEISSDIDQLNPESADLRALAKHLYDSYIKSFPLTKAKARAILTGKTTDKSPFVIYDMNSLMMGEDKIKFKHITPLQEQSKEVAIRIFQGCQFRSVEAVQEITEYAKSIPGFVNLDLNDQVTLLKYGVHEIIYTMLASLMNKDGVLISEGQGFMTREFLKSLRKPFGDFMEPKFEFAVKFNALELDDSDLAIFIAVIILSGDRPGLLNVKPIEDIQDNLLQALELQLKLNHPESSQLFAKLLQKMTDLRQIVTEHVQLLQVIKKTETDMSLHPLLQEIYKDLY
Vitamin D3 receptor (Homo sapiens), sequence (P11473 whole entry, looked up): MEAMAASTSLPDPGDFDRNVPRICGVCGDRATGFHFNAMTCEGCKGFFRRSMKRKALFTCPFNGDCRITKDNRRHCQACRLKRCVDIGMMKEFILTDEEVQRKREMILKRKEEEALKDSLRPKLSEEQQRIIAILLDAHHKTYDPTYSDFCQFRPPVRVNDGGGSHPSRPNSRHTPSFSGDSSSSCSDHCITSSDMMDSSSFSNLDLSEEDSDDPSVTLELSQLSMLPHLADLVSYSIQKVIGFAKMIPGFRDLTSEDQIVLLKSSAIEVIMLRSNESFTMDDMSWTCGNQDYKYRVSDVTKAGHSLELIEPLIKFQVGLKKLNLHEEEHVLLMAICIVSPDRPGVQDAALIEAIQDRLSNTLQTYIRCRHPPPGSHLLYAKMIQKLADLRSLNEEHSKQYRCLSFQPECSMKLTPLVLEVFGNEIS
Aryl hydrocarbon receptor (Homo sapiens), sequence (P35869 whole entry, looked up): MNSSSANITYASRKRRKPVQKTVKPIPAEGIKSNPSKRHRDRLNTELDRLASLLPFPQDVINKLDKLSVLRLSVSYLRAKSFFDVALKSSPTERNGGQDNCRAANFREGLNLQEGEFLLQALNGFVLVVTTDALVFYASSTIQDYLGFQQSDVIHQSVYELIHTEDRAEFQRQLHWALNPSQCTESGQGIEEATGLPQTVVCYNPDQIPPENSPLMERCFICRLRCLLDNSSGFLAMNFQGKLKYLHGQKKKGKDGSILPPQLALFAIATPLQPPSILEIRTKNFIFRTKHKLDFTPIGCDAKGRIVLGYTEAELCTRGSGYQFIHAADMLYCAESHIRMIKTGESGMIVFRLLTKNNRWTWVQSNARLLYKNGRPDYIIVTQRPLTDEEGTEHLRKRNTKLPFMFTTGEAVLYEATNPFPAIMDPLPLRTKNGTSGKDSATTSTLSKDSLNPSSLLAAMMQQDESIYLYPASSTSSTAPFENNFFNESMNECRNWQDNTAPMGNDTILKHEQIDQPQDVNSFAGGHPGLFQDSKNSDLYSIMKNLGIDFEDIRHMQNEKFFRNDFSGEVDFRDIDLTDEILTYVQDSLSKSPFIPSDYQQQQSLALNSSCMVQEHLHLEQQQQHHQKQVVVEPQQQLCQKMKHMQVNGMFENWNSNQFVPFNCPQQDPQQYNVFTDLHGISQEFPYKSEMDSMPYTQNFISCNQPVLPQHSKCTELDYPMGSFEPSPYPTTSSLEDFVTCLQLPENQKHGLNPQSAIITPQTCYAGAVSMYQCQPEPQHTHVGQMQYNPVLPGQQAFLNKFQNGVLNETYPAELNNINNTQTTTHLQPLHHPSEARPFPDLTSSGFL
Bile acid receptor (Homo sapiens), sequence (Q96RI1 whole entry, looked up): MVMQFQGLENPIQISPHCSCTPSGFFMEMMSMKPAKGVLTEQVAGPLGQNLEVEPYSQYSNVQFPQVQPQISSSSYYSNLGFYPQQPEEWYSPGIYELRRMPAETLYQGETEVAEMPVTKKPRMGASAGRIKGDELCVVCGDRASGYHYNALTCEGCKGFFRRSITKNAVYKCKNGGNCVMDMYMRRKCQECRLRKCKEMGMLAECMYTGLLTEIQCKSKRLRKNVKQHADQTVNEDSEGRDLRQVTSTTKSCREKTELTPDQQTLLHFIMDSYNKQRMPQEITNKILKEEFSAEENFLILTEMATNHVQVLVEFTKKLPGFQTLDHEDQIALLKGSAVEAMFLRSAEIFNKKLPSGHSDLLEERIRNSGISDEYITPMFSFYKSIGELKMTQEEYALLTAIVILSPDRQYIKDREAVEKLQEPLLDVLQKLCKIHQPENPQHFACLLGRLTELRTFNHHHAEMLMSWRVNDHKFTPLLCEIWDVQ
Peroxisome proliferator-activated receptor delta (Homo sapiens), sequence (Q03181 whole entry, looked up): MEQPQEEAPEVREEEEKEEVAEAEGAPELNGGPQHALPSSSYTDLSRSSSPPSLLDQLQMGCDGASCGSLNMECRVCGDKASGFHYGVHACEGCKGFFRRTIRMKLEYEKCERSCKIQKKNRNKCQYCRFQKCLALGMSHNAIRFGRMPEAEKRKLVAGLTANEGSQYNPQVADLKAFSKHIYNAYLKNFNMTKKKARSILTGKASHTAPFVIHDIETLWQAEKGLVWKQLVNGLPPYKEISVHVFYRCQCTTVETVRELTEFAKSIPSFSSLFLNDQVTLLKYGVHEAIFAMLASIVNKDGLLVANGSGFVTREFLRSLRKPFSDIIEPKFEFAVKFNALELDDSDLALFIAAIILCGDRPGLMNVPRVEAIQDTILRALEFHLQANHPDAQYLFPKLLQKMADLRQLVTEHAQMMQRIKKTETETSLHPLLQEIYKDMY

As to `NC(CO)(CO)CO`, the Potency result in assay [1], in assay [2], in assay [3], in [4], in assay [5] and in assay [6] was “inactive” throughout. For the same compound, the Potency entry in assay [7], in [8], in assay [10], in assay [11], in assay [12] and in [13] was “inactive” each time. The Potency entry in [14], in assay [15] and in assay [16] was “inactive” throughout. In addition, the call in assay [9] was inactive.
For `CC(=O)CCC(=O)O`, the Potency result in assay [1], in [3], in assay [4], in assay [5], in assay [6] and in assay [7] was “inactive” throughout. The Potency result in assay [8], in [10], in assay [11], in assay [12], in assay [13] and in assay [14] was “inactive” in each case. For the same compound, the Potency entry in assay [15] and in [16] was “inactive” throughout.
In the case of `C[C@](N)(Cc1ccc(O)c(O)c1)C(=O)O`, the Potency entry in assay [1], in assay [3], in assay [4], in assay [5], in assay [6] and in assay [7] was “inactive” throughout. The Potency entry in assay [8], in assay [10], in assay [11], in assay [12], in assay [13] and in [14] was “inactive” in each case. The Potency result in assay [15] and in assay [16] was “inactive” throughout.
Take `CN(N=O)C(=O)N[C@@H]1[C@@H](O)[C@H](O)[C@@H](CO)O[C@@H]1O`: the Potency result in [1], in assay [3], in assay [4], in [5], in assay [6] and in assay [7] was “inactive” each time. Further, the Potency result in assay [8], in assay [10], in assay [17], in assay [11], in [18] and in assay [19] was “inactive” in each case. The Potency entry in [12], in [13], in assay [14], in assay [15] and in assay [16] was “inactive” in each case. Besides, the result in assay [9] and in [20] was inactive.
As for `Cc1cc(C)nc(NS(=O)(=O)c2ccc(N)cc2)n1`, the Potency result in assay [1], in assay [3], in assay [4], in [5], in assay [6] and in assay [7] was “inactive” each time. Moreover, the Potency entry in assay [8], in assay [10], in assay [17], in assay [11], in assay [18] and in assay [12] was “inactive” each time. In addition, the Potency entry in assay [15] and in assay [16] was “inactive” in each case. The compound was classed as inactive in assay [9] and in assay [20].
On to `NC(=O)n1c(O)c(C(=O)c2cccs2)c2cc(Cl)ccc21`, for which, in assay [1], the Potency is 23.7 µM (active). Also, the Potency result in assay [2], in [10], in assay [12] and in assay [16] was “inactive” throughout. The compound was called inactive in assay [9] and in [20].
With `CCCc1cc(=O)[nH]c(=S)[nH]1`, the Potency entry in assay [1], in assay [3], in [4], in assay [5], in assay [6] and in [7] was “inactive” in each case. In addition, the Potency result in assay [8], in assay [10], in [17], in assay [11], in [12] and in assay [15] was “inactive” throughout. Further, the Potency entry in assay [16] is “inactive”. Also, the compound was called inactive in assay [9].

The record behind these values is PubChem BioAssay (Tox21).
